# Data taken from ChEMBL document CHEMBL3433997, “St. Jude Leishmania screening dataset” (2016).
# How the values were obtained:
# Assay type in all cases: functional
# [1] = molecular target: Solute carrier family 2, facilitated glucose transporter member 1 (Homo sapiens) (UniProt P11166); assay: ST_JUDE_LEISH: Cytotoxicity at 2uM final concentration against transgenic Leishmania Mexicana promastigotes LmGLUT1 that are glucose transport deficient and complemented with the human glucose transporter GLUT1. Activity is measured by DNA content using SYBR green in vitro
# [2] = molecular target: Hexose transporter 1 (Plasmodium falciparum) (UniProt O97467); assay: ST_JUDE_LEISH: Cytotoxicity at 2uM final concentration against transgenic Leishmania Mexicana promastigotes LmPfHT that are glucose transport deficient and complemented with the Plasmodium falciparum hexose transporter. Activity is measured by DNA content using SYBR green in vitro
# [3] = molecular target: Glucose transporter (Leishmania mexicana) (UniProt O61059); assay: ST_JUDE_LEISH: Cytotoxicity at 2uM final concentration against transgenic Leishmania Mexicana promastigotes LmGT2 that are glucose transport deficient and complemented with the L. Mexicana glucose transporter 2. Activity is measured by DNA content using SYBR green in vitro
# Sequence of Solute carrier family 2, facilitated glucose transporter member 1 (Homo sapiens) (P11166 whole entry): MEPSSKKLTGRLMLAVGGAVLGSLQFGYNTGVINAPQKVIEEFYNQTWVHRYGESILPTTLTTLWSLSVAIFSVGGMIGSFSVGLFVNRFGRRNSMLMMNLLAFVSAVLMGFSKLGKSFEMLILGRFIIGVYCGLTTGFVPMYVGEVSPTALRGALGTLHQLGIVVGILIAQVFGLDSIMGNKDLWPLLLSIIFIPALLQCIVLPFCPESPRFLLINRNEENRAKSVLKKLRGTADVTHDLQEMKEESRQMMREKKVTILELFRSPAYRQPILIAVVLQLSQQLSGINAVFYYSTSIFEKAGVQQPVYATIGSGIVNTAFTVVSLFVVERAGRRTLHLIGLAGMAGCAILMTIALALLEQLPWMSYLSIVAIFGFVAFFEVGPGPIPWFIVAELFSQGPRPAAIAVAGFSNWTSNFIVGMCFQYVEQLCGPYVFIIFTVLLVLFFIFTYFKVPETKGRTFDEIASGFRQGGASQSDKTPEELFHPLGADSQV
SMILES,inhibition [1] [%],inhibition [2] [%],inhibition [3] [%]
COCCNCc1nc(-c2ccc3c(Nc4ccc(F)c(O)c4)ccnc3c2)cs1,2.38,1.29,0.42
Cc1cc(C(=O)Nc2ccc3c(c2)CCN3C2CCN(Cc3cc(F)cc(F)c3F)C2)no1 (centres undefined),-0.31,1.36,5.53
CCN(CC)CCCN(C(=O)Nc1c(Cl)cncc1Cl)c1nc(-c2ccc(F)cc2)cs1,2.47,2.42,3.83
COCn1ccc2c3c(N)nc(N)nc3ccc21,0.07,6.21,2.32
O=C(N[C@@H](Cc1ccccc1)C(=O)NC1CCCCCC1)c1ccc(O)c(-c2ccc(Cl)c(Cl)c2)c1,3.99,3.77,3.08
Nc1nc(N)c2c(ccc3c2ccn3CC2CC2)n1,2.11,6.17,0.91
CC(CO)(CO)NCc1cc2c3ccccc3c(CNC(C)(CO)CO)cc2c2ccccc12,5.4,2.65,2.67
COc1ccc(Nc2nc(N/N=C/c3ccc(-c4ccc([N+](=O)[O-])cc4)o3)nc(Nc3ccccc3)n2)cc1,14.4,10.6,9.94
O=C(/C=C/c1ccc(Cl)c(Cl)c1)NCCCCCN1CCN(C(=O)Nc2cccc(F)c2)CC1,3.99,2.95,2.33
Cc1cccc2nc(-c3ccc(-c4ccc(CNCCCNS(C)(=O)=O)cc4)s3)[nH]c12,7.9,8.05,6.95
CCc1ccc(CN(Cc2ccc(C)cc2)Cc2ccc(NC(C)=O)cc2)cc1,2.72,3.95,2.91
O=C(Nc1cccc(CN2CCCN(Cc3ccc(O)cc3)CC2)c1)c1ccc2ccccc2n1,2.74,2.83,-3.88
COc1ccc(Nc2nc(NCc3ccco3)c3ccccc3n2)cc1,25.5,20,12.1
O=C(/C=C/c1ccc(Cl)c(Cl)c1)NCCCCCN1CCC(n2c(=O)[nH]c3ccccc32)CC1,8.14,7.32,7.73
Cc1cc2nc(N/C(N)=N/C(=O)NC3CCCCC3)nc(C)c2cc1C,3.18,3.48,0.78
Oc1ccc(CN2CCC(NCc3cccc4ccccc34)CC2)cc1,12.4,11.6,9.93
Cn1nc(-c2ccc(Cl)cc2)c2cc(C(=O)NCCN3CCOCC3)sc21,-0.16,1.5,-0.52
COc1ccccc1CNC(=O)CCn1c(=O)[nH]c2ccsc2c1=O,2.58,3.17,1.36
O=C(N[C@H]1CCN(Cc2ccc(OCCCN3CCCCC3)cc2)C1)c1ccc2ccccc2c1,4.56,6.47,2.1
CC(C)C[C@H](NC(=O)c1ccc(F)cc1)C(=O)N[C@H](/C=N/NC(=O)c1ccccc1)CCc1ccccc1,4.79,6.16,3.91
CC(=O)Nc1ccc(C(=O)Nc2cccc(-c3ccc(-c4nc5cccc(C)c5[nH]4)cc3)c2)cn1,4.86,4.51,4.91
CC(C)(C)C(=O)Nc1ccccc1Oc1ccc(Cl)cc1,5.77,4.21,5.27
C#CCOc1ccc(N2C(N)=NC(N)=NC2(C)C)cc1,2.23,1.16,-0.42
Brc1ccccc1CNc1ccnc(NCCn2ccnc2)n1,-0.91,0.05,0.03
CC(=O)Nc1ccc(OCCN(Cc2ccccc2C(F)(F)F)c2ccc(C#N)c(C(F)(F)F)c2)cc1,18.7,16,28.2

SMILES,inhibition [1] [%],inhibition [2] [%],inhibition [3] [%]
COC(=O)c1cccc(CNCc2cccc(-c3cccc(-c4nc5cc(F)ccc5[nH]4)c3)c2)c1,5.23,5.92,4.97
COc1ccc2nccc([C@@H](O)CN3CCC(NC(=O)c4ccc(OC)c(N)c4)CC3)c2c1,14.9,16.7,11.5
CN1CCCC(CN2CCN(Cc3cccc(-c4ccc(-c5nc6ccccc6[nH]5)cc4)c3)CC2)C1 (centres undefined),7.48,9.12,6.63
N[C@@H](CCNC1CCN(c2cccc(C(F)(F)F)c2)CC1)Cc1ccc(F)c(F)c1,99.5,54.5,101
COCCOC(=O)C(=O)c1c(-c2ccccc2)c(-c2ccc(OC)c(OC)c2)c2c3cc(OC)c(OC)cc3ccn12,4.89,2.7,1.72
COc1ccccc1CNC(=O)c1cc(Br)cc(N2CCN(c3ccncc3)CC2)c1,1.71,2.47,0.83
c1ccc2c(c1)CN(CC1CCOCC1)CC1(CCN(Cc3c[nH]c4cnccc34)CC1)O2,0.57,1.23,0.88
O=C(c1ccccc1F)N(Cc1ccc(Cl)cc1)c1ccccn1,6.82,7.84,9.29
CC(C)(CNCc1ccc(C(F)(F)F)cc1)c1nc(-c2ccnc(N)n2)c(-c2ccc(Cl)c(O)c2)[nH]1,1.5,0.51,2.94
Oc1ccc(CCNc2nc(NCc3ccccc3-c3ccc(F)cc3)nc(N3CCNCC3)n2)cc1,-6.17,3.48,6.39
CCCCCC(C)c1cc(O)c2c(c1)OC(C)(C)C=C2C1=CCN(Cc2ccccc2)CC1 (centres undefined),3.67,3.53,3.47
Cc1ccc2[nH]c(-c3cc(-c4cccc(CCN5CCOCC5)c4)cnc3N)nc2c1,4.66,5.93,1.19
CN1CCCN(Cc2cccc(-c3cccc(NC(=O)c4ccc(Cl)cc4)c3)c2)CC1,5.97,4.21,3.68
COc1ccc2ccccc2c1CON1C(=N)N=C(N)NC1(C)C,1.59,1.46,1.5
O=C(/C=C/c1ccccc1F)NC1CCC(CCN2CCc3ccc(-c4cccnc4)cc3CC2)CC1 (centres undefined),15.8,15.8,20.1
CCCCCCCN1CCC(NC(=O)Nc2ccnc3ccc(OC)cc23)C(C(=O)OCC)C1 (centres undefined),-2.21,0,-2.59
CNCCNCc1ccc(-c2ccc(-c3nc4cccc(C)c4[nH]3)s2)cc1,2.93,2.48,3.92
CN(C)C(=O)c1ccc(CN(Cc2ccc(OC(C)(C)C)cc2)Cc2ccc3c(c2)OCCO3)cc1,0.59,2.04,0.26
CC[C@H](C)CNC(=O)c1cccc(-c2cccc(CN3CCC(N4CCCC4)CC3)c2)n1,-2.59,-0.05,-0.2
COc1ccc(NC(=O)Nc2nc(-c3ccc(Cl)c(C)c3)cs2)cc1N1CCN(C)CC1,0.68,3.54,2.63
NS(=O)(=O)NCCCN1CCN(c2ccccc2)CC1,1.95,1.37,1.5
COc1ccc2c(NCCc3ccccc3)cc(-c3ccccc3)nc2c1,9.93,10.8,4.05
C#CCNC(=O)c1ccc(-c2ccnc(Nc3cccc(CCCN4CCOCC4)c3)n2)s1,37.4,37.9,27.2
CCc1ccc(CN(CCCOc2cccc(CC(=O)NCc3c[nH]cn3)c2)Cc2ccc(-n3ccnc3)cc2)cc1,2.55,2.84,3.08
Cc1cccc2sc(N(CCCn3ccnc3)C(=O)C=Cc3cccs3)nc12,12.6,12.7,6.56

SMILES,inhibition [1] [%],inhibition [2] [%],inhibition [3] [%]
CSCCCN1CCC(O)(c2ccc3oc(C(=O)Nc4ccc5sc(C)nc5c4)cc3c2)CC1,23.3,24.5,14.7
COc1cccc2sc(Nc3nc(-c4ccccn4)cs3)nc12,0.13,1.96,2.52
Cc1c(CNCCCNc2nc3cscc3[nH]2)sc(C(F)F)c1Br,6.65,4.46,2.43
O=C1CSc2ccc(CNC3CCN(CCc4c(Cl)cnc5ccc(F)cc45)CC3)nc2N1,0.93,1.12,2.97
COc1cc(-c2cc(-c3ccc(S(C)(=O)=O)cc3)cnc2N)ccc1O,6.13,6.34,9.19
COc1ccc(Nc2ncc3c(-c4cccc(NC(=O)Cc5ccc(O)cc5)c4)c[nH]c3n2)cc1OC,9.41,5.77,8.19
c1ccc(OCCCCN2CCCCC2)cc1,0.95,0.56,-4.15
O=C(Nc1cccc(-c2nn3ccccc3c2-c2ccnc(Nc3ccc(-c4cc[nH]n4)cc3)n2)c1)c1c(F)cccc1F,6.17,10.3,1.44
COc1cc2nc(NCCCOC(C)C)n3nc(-c4ccccc4)nc3c2cc1OC,11.4,10.4,7.73
CC(C)N1CCN(C(CN2CCN(CCCOc3cccc(F)c3)CC2)c2ccc(F)cc2)CC1 (centres undefined),-2.25,-0.57,-1.78
CC(C)CNCc1cccc(-c2cccc(CN(CCCN3CCN(C)CC3)C(=O)CCC3CCCC3)c2)c1,4.42,3.07,4.38
Cc1ccc(C)c(NC(=O)Nc2ccc(C)c(-c3ccc(C(=O)Nc4ccncc4)cc3)c2)c1,6.08,3.66,2.82
COc1cccc(C(=O)Nc2ccc(Nc3nc(C)cc(N4CCCCC4)n3)cc2)c1OC,1.99,2.75,0.19
CS(=O)(=O)NCCCNCc1cccc(-c2ccc(-c3nc4cc(C(F)(F)F)ccc4[nH]3)s2)c1,1.55,2.21,1.74
CC1CN(c2ccc3occ(C(=O)Nc4ccc(-c5ccncc5)c(Cl)c4)c3c2)CC(C)N1C (centres undefined),5.54,3.33,1.93
Cc1cc(NC(=O)c2cccs2)ccc1OC1CCN(Cc2ccc(F)cc2)CC1,1.65,2.76,5.08
Cn1nccc1C(=O)NCCNCc1ccc(-c2ccc(-c3nc4ccccc4[nH]3)s2)cc1,4.38,3.81,0.63
Cc1cc2c(cc1C(F)(F)F)N(C(=O)Nc1ccc(C(=O)NCCN3CCCC3)cc1)CC2,1.29,1.86,-0.08
CCc1cc(COc2ccc(CNCCC(C)C)cc2I)c(OCc2ccccc2)c(COc2ccc(CNCCC(C)C)cc2I)c1,-0.25,-3.29,3.76
Cc1noc(C)c1-c1cccc(CNCc2cccc(-c3ccc(-c4nc5ccccc5[nH]4)cc3)c2)c1,0.58,-1.28,-1.53
COc1ccc2nccc(N3CCCN(CCNCc4ccc5c(n4)NC(=O)CS5)CC3)c2n1,-4.21,-0.98,3.94
CCCCCCc1cnc2nc(N)nc(N)c2c1C,10.8,10,10.3
COc1cc(OC)cc(C(=O)Nc2cccc(-c3cn4ccc(C)cc4n3)c2)c1,6.3,2.27,5.98
